According to the supplement of paper PMC10127200:
Counter-ions that a name gives are not always drawn.

What was measured:
Experiment in all cases: Euclidean distance of Cell Painting phenotypic profile (signed KS, 77 features) to DMSO centroid (dimensionless distance); 5 or 10 uM (library dependent); higher = stronger phenotypic change vs DMSO (phenoactivity)
Conditions in all cases: 48 h
786-O = system: 786-O
Summary of the method: (§1)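 Harmony extracted 77 features from 20X confocal images (9 fields/well) of stained cells, scoring each as a signed Kolmogorov-Smirnov statistic against same-plate vehicle wells. The cells, five cancer lines and a healthy fibroblast line, had received library compounds for 48 h at 10 or 5 uM depending on library, with 0.1% DMSO final. Phenoactivity is the Euclidean distance from each plate-position-corrected, correlation-weighted, top-dose replicate-averaged profile to the median vehicle profile.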

A549 = system: A549
Summary of the method: as §1

DU145 = system: DU145
Summary of the method: as §1

FB = system: FB
Summary of the method: as §1

HEPG2 = system: HEPG2
Summary of the method: as §1

OVCAR4 = system: OVCAR4
Summary of the method: as §1

Structure (SMILES) | Euclidean distance (786-O) | Euclidean distance (A549) | Euclidean distance (DU145) | Euclidean distance (FB) | Euclidean distance (HEPG2) | Euclidean distance (OVCAR4)
CO[C@H]1C[C@@H]2CC[C@@H](C)[C@@](O)(O2)C(=O)C(=O)N2CCCC[C@H]2C(=O)O[C@H]([C@H](C)C[C@@H]2CC[C@@H](OP(C)(C)=O)[C@H](OC)C2)CC(=O)[C@H](C)/C=C(\C)[C@@H](O)[C@@H](OC)C(=O)[C@H](C)C[C@H](C)/C=C/C=C/C=C/1C [Ridaforolimus (Deforolimus. MK-8669)] | 2.74 | 1.98 | 1.3 | 2.88 | 1.37 | 2.04
CC(C)C[C@@H](C=O)NC(=O)[C@H](CC(C)C)NC(=O)[C@H](CC(C)C)NC(=O)OCc1ccccc1 | 3.8 | 3.23 | 3.14 | 3.41 | 3.64 | 4.07
Cc1ccc2c(Cl)cc(Cl)c(O)c2n1 [Chlorquinaldol] | 2.59 | 2.3 | 1.54 | 2.53 | 2.09 | 2.94
N=C(N)NS(=O)(=O)c1ccc(N)cc1 [Sulfaguanidine] | 1.11 | 0.776 | 1.03 | 0.936 | 0.524 | 1.55
CN1CCN(c2cccc(Nc3nc4c(-c5ccc(S(C)(=O)=O)cc5)cccn4n3)c2)CC1 | 1.38 | 1.14 | 1.07 | 1.26 | 0.565 | 1.25
COc1cc(OC)c2c(=O)[nH]c(-c3cc(C)c(OCCO)c(C)c3)nc2c1 [Apabetalone (RVX-208)] | 1.25 | 0.468 | 1.25 | 0.996 | 0.48 | 0.642
CCC1(O)C(=O)OCc2c1cc1n(c2=O)Cc2c-1nc1ccccc1c2CCNC(C)C (configuration not stated) [Belotecan (CKD-602) hydrochloride] | 4.55 | 3.8 | 3.52 | 3.19 | 3.12 | 3.62
COc1c(N2CCNC(C)C2)c(F)cc2c(=O)c(C(=O)O)cn(C3CC3)c12 (configuration not stated) [Gatifloxacin] | 0.648 | 0.598 | 0.774 | 0.851 | 0.876 | 1.07
CCCCCCCCCCC[C@@H](C[C@@H]1OC(=O)[C@H]1CCCCCC)OC(=O)[C@H](CC(C)C)NC=O [Orlistat] | 1.47 | 1.11 | 0.901 | 1.42 | 1.12 | 0.935
Cc1ccnc(NS(=O)(=O)c2ccc(N)cc2)n1 [Sulfamerazine] | 1.24 | 0.793 | 0.847 | 0.862 | 0.67 | 1.2
CC1(C)NC(=O)N(c2ccc([N+](=O)[O-])c(C(F)(F)F)c2)C1=O [Nilutamide] | 0.81 | 0.753 | 1.03 | 0.9 | 0.474 | 0.959
Cc1cccc(C)c1N(CC(=O)Nc1ccc(-c2ncon2)cc1)C(=O)C1CCS(=O)(=O)CC1 [Amenamevir] | 1.07 | 0.772 | 0.783 | 1.3 | 0.5 | 1.2
CN1CCc2c(c3ccccc3n2Cc2ccccc2)C1 [Mebhydrolin napadisylate] | 1.27 | 1.06 | 0.544 | 1.03 | 1.31 | 1.49
OCCOc1ccc(/C(=C(/CCCl)c2ccccc2)c2ccccc2)cc1 [Ospemifene] | 0.936 | 1.29 | 0.819 | 0.945 | 1.26 | 1.06
CCCCc1nc(C)c(CC(=S)N(C)C)c(=O)n1Cc1ccc(-c2ccccc2-c2nnn[nH]2)cc1 [Fimasartan] | 0.829 | 0.807 | 0.902 | 0.862 | 0.679 | 0.989
O=C(O)c1ccc(CN2CCC(CN[C@@H]3C[C@H]3c3ccccc3)CC2)cc1 | 1.04 | 1.01 | 0.946 | 1.08 | 1.11 | 1.06
C=C1CC/C=C(/C)CC[C@@H]2[C@@H]1CC2(C)C [Œ≤-Caryophyllene] | 1.02 | 0.652 | 0.86 | 0.747 | 0.457 | 1.68
C[C@@]12C[C@@]3(O)O[C@@H](O1)[C@]1(COC(=O)c4ccccc4)[C@H]3C[C@@]12O[C@@H]1O[C@H](CO)[C@@H](O)[C@H](O)[C@H]1O [Paeoniflorin] | 1.19 | 0.375 | 0.983 | 0.985 | 0.474 | 1.17
O=C(O)c1cc(=O)c2c(OCC(O)COc3cccc4oc(C(=O)O)cc(=O)c34)cccc2o1 [Disodium Cromoglycate] | 0.952 | 0.486 | 1.78 | 1.02 | 0.769 | 1.05
O=C(COc1ccc(C(=O)c2ccccc2)cc1)NC1CCN(Cc2ccccc2)CC1 [AdipoRon] | 0.958 | 0.958 | 0.661 | 0.817 | 1.11 | 0.793
Nc1ccc(S(=O)(=O)c2ccc(N)cc2)cc1 [Dapson] | 1.45 | 2.62 | 2.45 | 1.64 | 0.497 | 1.8
Cn1c([N+](=O)[O-])cnc1COC(N)=O [Ronidazole] | 1.13 | 0.834 | 0.687 | 1.01 | 0.646 | 1.59
CC(C)(C)C(=O)Oc1ccc(S(=O)(=O)Nc2ccccc2C(=O)NCC(=O)O)cc1 [Sivelestat (ONO-5046)] | 0.847 | 0.693 | 0.861 | 1.16 | 0.614 | 0.797
CC(C)(C)C(=O)OCOP(=O)(COCCn1cnc2c(N)ncnc21)OCOC(=O)C(C)(C)C [Adefovir Dipivoxil] | 2.81 | 2.71 | 2.07 | 2.73 | 3.97 | 3.18

Structure (SMILES) | Euclidean distance (786-O) | Euclidean distance (A549) | Euclidean distance (DU145) | Euclidean distance (FB) | Euclidean distance (HEPG2) | Euclidean distance (OVCAR4)
COc1c2occc2c(OC)c2c(=O)cc(C)oc12 [Khellin] | 1.37 | 0.619 | 0.84 | 0.769 | 1.17 | 0.887
Nc1ccc(/N=N/c2ccccc2)c(N)n1 [Phenazopyridine HCl] | 1.22 | 0.654 | 0.961 | 1.04 | 1.07 | 0.739
CC(C(=O)O)c1ccc2c(c1)Cc1cccnc1O2 (configuration not stated) [Pranoprofen] | 1.12 | 0.714 | 1.29 | 1.04 | 0.599 | 0.996
COc1ccc2c(c1)c(CC(=O)N1CCOCC1)c(C)n2C(=O)c1ccc(Cl)cc1 | 0.785 | 0.772 | 0.859 | 0.741 | 0.95 | 0.74
COc1ccc(/C=C\c2cc(OC)c(OC)c(OC)c2)cc1O [Combretastatin A4] | 3.46 | 3.33 | 3.91 | 2.81 | 4.14 | 2.83
Cc1ccc(S(=O)(=O)/C=C/C#N)cc1 | 1.7 | 1.37 | 1.36 | 3.14 | 2.05 | 2.5
C[C@H]1O[C@@H](O[C@H]2[C@@H](O)C[C@H](O[C@H]3[C@@H](O)C[C@H](O[C@H]4CC[C@@]5(C)[C@H](CC[C@@H]6[C@@H]5C[C@@H](O)[C@]5(C)[C@@H](C7=CC(=O)OC7)CC[C@]65O)C4)O[C@@H]3C)O[C@@H]2C)C[C@H](O)[C@@H]1O [Digoxin] | 6.92 | 5.56 | 6.87 | 4.48 | 3.09 | 6.68
CCC(Cc1c(I)cc(I)c(N)c1I)C(=O)O (configuration not stated) [Iopanoic acid] | 0.512 | 0.937 | 0.812 | 1.22 | 0.765 | 0.713
Cc1ccc(S(=O)(=O)OCC(=O)Nc2ccc(C(=O)O)c(O)c2)cc1 | 1.33 | 1.22 | 1.04 | 0.948 | 0.793 | 1.47
NNC(=O)c1ccncc1 [Isoniazid] | 1.4 | 1.36 | 0.961 | 1.16 | 0.573 | 0.885
O=C1NC(=O)/C(=C/c2ccc3nccc(-c4ccncc4)c3c2)S1 | 1.74 | 2.75 | 2 | 1.86 | 0.698 | 2.91
Fc1cc(-c2cccc3ncc(-c4cnn(C5CCNCC5)c4)nc23)cc(F)c1CN1CCOCC1 | 2.09 | 3.31 | 2.11 | 3.84 | 2.39 | 1.28
Cc1cc(O)c2c(c1)C(=O)c1cccc(O)c1C2=O [Chrysophanic Acid] | 1.36 | 0.646 | 1.3 | 1.64 | 1.34 | 1.43
CCN(CC)CCOC(=O)C1(C2CCCCC2)CCCCC1 [Dicyclomine HCl] | 1.23 | 1.1 | 1.39 | 1.16 | 1.04 | 1.43
Clc1ccc(Cn2c(CN3CCCC3)nc3ccccc32)cc1 [Clemizole] | 1.07 | 0.265 | 1.22 | 0.972 | 0.65 | 0.648
CC(C)NC[C@@H](O)COc1ccc(CC(N)=O)cc1 [(R)-(+)-Atenolol HCl] | 0.631 | 0.523 | 0.486 | 0.716 | 0.626 | 0.511
CC(C)NC(=O)COc1cccc(-c2nc(Nc3ccc4[nH]ncc4c3)c3ccccc3n2)c1 | 2.53 | 3.23 | 3.11 | 2.67 | 1.76 | 2.43
C[C@H]1COC2=C1C(=O)C(=O)c1c2ccc2c1CCCC2(C)C [Cryptotanshinone] | 1.53 | 2.51 | 1.48 | 1.17 | 1.25 | 1.31
NS(=O)(=O)c1cc(Cl)c(Cl)c(S(N)(=O)=O)c1 [Dichlorphenamide] | 0.93 | 0.762 | 0.774 | 0.872 | 0.87 | 1.01
COC(=O)[C@H]1[C@H]2C[C@@H]3c4[nH]c5cc(OC)ccc5c4CCN3C[C@H]2C[C@@H](OC(=O)c2cc(OC)c(OC)c(OC)c2)[C@@H]1OC [Reserpine] | 1.54 | 1.58 | 1.94 | 1.51 | 0.642 | 1.29
C[C@@H]1O[C@@H](Oc2c(-c3ccc(O)c(O)c3)oc3cc(O)cc(O)c3c2=O)[C@H](O)[C@H](O)[C@H]1O [Quercitrin] | 1.05 | 1.14 | 0.64 | 1.09 | 0.738 | 0.915
N#Cc1ccc([C@H]2CCc3cncn32)c(F)c1 [Osilodrostat (LCI699)] | 1.39 | 1.28 | 1.56 | 1.68 | 0.588 | 1.57
Nc1cc(F)ccc1NC(=O)c1ccc(CNC(=O)/C=C/c2cccnc2)cc1 [Tucidinostat (Chidamide)] | 3.36 | 2.59 | 2.35 | 3.31 | 3.09 | 2.66
